Results reported in PubChem BioAssay AID624296 (National Center for Advancing Translational Sciences (NCATS), 2012).
The whole screen tested about 350,000 compounds, of which about 9,900 (2.8%) were called active. Not shown: some 15% with an inconclusive outcome. The call rests on the fitted dose curve; in most records, active means well fitted activation curve with a large enough effect; inconclusive means small, poorly fitted or top-dose-only effect; inactive means no such curve, though single readings can be large or run the other way. The list comes from a sample in which actives are over-represented; it also holds similar structures and randomly drawn compounds.

Assay: A quantitative high throughput screen for small molecules that induce DNA re-replication in MCF 10a normal breast cells. Further: nearly all actives have a fitted effect of over 50% in size. On activity, positive = re-replication: % of control where 0% means no effect.
Conditions: MCF 10A DNA re-replication, Hoechst nuclear intensity, 48 h; series mostly up to 46.1 µM; activity, positive = re-replication: at the top concentration
Potency means the concentration at half of the fitted maximal effect.

Compound	activity, positive = re-replication	Potency
COc1ccc(CCNC(=O)Cn2c(=O)n(CC3CCCO3)c(=O)c3ccccc32)cc1OC (stereo not given)	0.991% (inactive)	–
Nc1nonc1-n1nnc(C(=O)N/N=C/c2ccccc2O)c1CN1CCCC1	12.2% (inactive)	–
CC1CCCCN1CC(=O)NCc1ccc2c(c1)OCO2 (stereo not given)	-9.34% (inactive)	–
CC(=O)Oc1ccc(C(C)=O)c2c1OCCO2	-1.95% (inactive)	–
CCOC(=O)[C@H]1[C@H]2COc3cc(OC)ccc3[C@@H]2N2C(=O)CN(Cc3ccc(Cl)cc3)C(=O)[C@@]12C	-15.2% (inactive)	–
CC(C)c1nc2ccc(C(=O)O)cc2[nH]1	–	11.6 µM (active)
CC1CCCCC1NC(=O)Cn1c(=O)cnc2ccccc21 (stereo not given)	-2.91% (inactive)	–
CC(NCC(=O)Nc1ccccc1C(=O)NC1CC1)c1ccccc1Cl (stereo not given)	6.15% (inactive)	–
CC(=O)Nc1ccc(NC(=O)C(NS(=O)(=O)c2ccc3c(c2)OCCO3)C(C)C)cc1 (stereo not given)	-0.353% (inactive)	–
COc1ccc(OCCCON2C(=O)c3ccccc3C2=O)cc1	0.15% (inactive)	–
O=C(N=C1SC2CS(=O)(=O)CC2N1c1ccccc1)c1ccccc1 (stereo not given)	-22.6% (inactive)	–
CC1Cc2ccccc2N1S(=O)(=O)c1cccc(C(=O)OCC(=O)N2CCOCC2)c1 (stereo not given)	-9.4% (inactive)	–
CC(CC(=O)O)C(=O)c1ccc(Cl)c([N+](=O)[O-])c1 (stereo not given)	3.61% (inactive)	–
CC1CCCC(NC(=O)c2cc(S(=O)(=O)N3CCCCC3)ccc2Cl)C1C (stereo not given)	-4.65% (inactive)	–
O=C(Nc1nc2c(F)cc(F)cc2s1)C1COc2ccccc2O1 (stereo not given)	5% (inactive)	–
O=C(NC1CCCCC1)c1ccc2c(=O)n(CC3CCCO3)c(=O)[nH]c2c1 (stereo not given)	-3.05% (inactive)	–
Cc1ccc(S(=O)(=O)N2C[C@@H]3CCCC[C@@H]3[C@@H](C)[C@H]2c2cn(Cc3ccccc3)c3ccc(F)cc23)cc1	2.93% (inactive)	–
CCCCN(C(=O)c1cccc(N2C(=O)c3ccccc3C2=O)c1)c1c(N)n(CCCC)c(=O)[nH]c1=O	-1.5% (inactive)	–
Cn1c(=O)c2c(SCC(=O)N3CCOCC3)nc(C3CC3)nc2n(C)c1=O	-4.13% (inactive)	–
O=C(CC1Nc2ccccc2NC1=O)Nc1ccccc1 (stereo not given)	–	6.51 µM (active)
CCOC(=O)c1c(-c2ccccc2)oc2cc(Br)c(O)cc12	–	16.4 µM (active)
O=C(/C=C/c1cn(-c2ccccc2)nc1-c1ccc2c(c1)OCCO2)NCCCN1CCOCC1	10% (inactive)	–
CCOC(=O)c1sc2nc(SC)nc(-c3ccccc3)c2c1N	13.6% (inactive)	–
O=C(CN1C(=O)c2ccccc2C1=O)NCc1ccc(C(=O)O)cc1	-0.0938% (inactive)	–

Compound	activity, positive = re-replication	Potency
Cc1ccc(C(=O)NNC(=O)c2ccc3c(c2)OCCO3)cc1	9.08% (inactive)	–
COc1ccc(-c2nn(-c3ccccc3)cc2/C=N/Nc2ccccn2)cc1OC	–	23.1 µM (active)
C/C(=N\NC(=O)c1ccccc1F)c1ccccn1	–	23.1 µM (active)
CCOC(=O)c1c(NC(=O)CNC2CCCc3ccccc32)sc(C(N)=O)c1C (stereo not given)	–	16.4 µM (active)
CC[C@]12c3[nH]c4cc(CCC(=O)N(C)C)ccc4c3CCN1C(=O)[C@@H](CC(=O)NCCCN(C)C)C[C@@H]2C(=O)N1CCN(C(=O)c2ccco2)CC1	-34.4% (inactive)	–
Cc1ccccc1C(=O)Nc1ccc(N2CCCCCC2)cc1	–	18.4 µM (active)
CCOC(=O)C(=CNc1cccc(C)n1)C(=O)OCC	2.73% (inactive)	–
COc1ccc(/C=C/C(=O)Nc2ccc(C)cc2)cc1S(=O)(=O)N1CCOCC1	-4.4% (inactive)	–
COC(=O)[C@]1(CC(C)C)N[C@H](c2ccc(SC3CCCCC3)cc2)[C@@H]2C(=O)N(C)C(=O)[C@@H]21	-1.67% (inactive)	–
O=C(CN1C(=O)NC2(CCCCCC2)C1=O)Nc1ccc([N+](=O)[O-])cc1	2.08% (inactive)	–
CCCn1c(C(C)Nc2nc(-c3ccc(C)cc3)cs2)nc2cc(Cl)c(N3CCCCC3)cc21 (stereo not given)	-30.3% (inactive)	–
CN(CC(=O)NCCc1ccc(F)cc1)CC(=O)Nc1ccc(F)c(F)c1F	2.2% (inactive)	–
C(=N/Nc1cc(N2CCOCC2)nc(N2CCOCC2)n1)/c1ccccc1	–	23.1 µM (active)
COc1ccc(S(=O)(=O)N2CCN(c3cnccn3)CC2)cc1	2% (inactive)	–
COC(=O)c1cnc(Nc2cc(C)ccc2OC)c2ccccc12	14.9% (inactive)	–
CCCN(CCC)S(=O)(=O)c1cc2c(cc1Br)CCN2C(=O)CC	–	18.4 µM (active)
COc1ccc(N2CCN(C(C)=C3C(=O)c4ccccc4C3=O)CC2)cc1	-6.44% (inactive)	–
C=CCOC(=O)C1=C[C@@H](c2ccc3c(c2)OCO3)C[C@@H](OCCCCO)O1	2.54% (inactive)	–
COC(C[C@@H]1O[C@@H]1C(=O)[C@H](C)OCc1ccccc1)OC	-8.59% (inactive)	–
COc1ccc(NS(=O)(=O)c2ccc(N3CCOCC3)c(NC(=O)/C=C/C(=O)O)c2)cc1	-2.55% (inactive)	–
CC12CCCCC1=CC(=O)CC2 (stereo not given)	-3.75% (inactive)	–
Cc1ccc(O)c(NC(=S)NC(=O)COc2ccc(Br)cc2)c1	–	20.6 µM (active)
COc1ccc(-c2cc3ccc(OCc4nn[nH]n4)cc3oc2=O)cc1	2.51% (inactive)	–
COc1ccc(/C=C(\C#N)c2c[nH]c3ccccc23)cc1	–	13 µM (active)

Compound	activity, positive = re-replication	Potency
Cc1ccc(NS(=O)(=O)c2ccc(C)c(NC(=O)COc3ccc4ccccc4c3)c2)c(C)c1	-31.4% (inactive)	–
Cc1ccc(-n2c(O)c(C=Nc3ccc(S(=O)(=O)Nc4ncccn4)cc3)c3ccccc3c2=O)cc1C	-2.8% (inactive)	–
CC(=O)Nc1ccc(C(=O)NNC(=O)CCCCC(=O)NNC(=O)c2ccc(NC(C)=O)cc2)cc1	5.58% (inactive)	–
Cc1ccc(S(=O)(=O)Nc2ccc3c(c2)C(=O)N([C@H](C)CO)C[C@@H](C)[C@@H](CN(C)C(=O)Nc2cccc4ccccc24)O3)cc1	5.8% (inactive)	–
Cc1noc(C)c1NC(=O)Nc1ccc2c(c1)C(=O)N([C@H](C)CO)C[C@H](C)[C@@H](CN(C)C(=O)Nc1ccccc1)O2	-0.387% (inactive)	–
CCOc1ccc(C(=O)NCC(=O)N2CCN(c3ccc(C(F)(F)F)cn3)CC2)cc1	-2.51% (inactive)	–
Cc1cccc(C(=O)NCCCN(C)CCCNC(=O)c2cccc(C)c2)c1	-1.15% (inactive)	–
CCC(=O)N1CCN(c2ccccc2NC(=O)COc2cccc(C)c2C)CC1	11.5% (inactive)	–
CC/C(=N\NC(=O)c1ccccc1Cl)c1ccc(Br)s1	4.13% (inactive)	–
CCOC(=O)N1CCN(C(=O)C2CCN(c3ncnc4c3sc3cccc(F)c34)CC2)CC1	4.33% (inactive)	–
CCCOC(=O)c1[nH]c2c(c1C)C(=O)CC(c1cccs1)C2 (stereo not given)	–	0.206 µM (active)
Cc1ccccc1Nc1nc(N)nc(COC(=O)CCC(=O)c2ccc(F)cc2)n1	-1.07% (inactive)	–
O=C(NCc1ccncc1)C(=O)NCC1OCCN1S(=O)(=O)c1ccc(Br)cc1 (stereo not given)	–	18.4 µM (active)
C[C@@H]1ON(C)[C@H]2C[C@H]3c4cc(N5CCN(C)CC5)ccc4CCN3C(=O)[C@@H]12	16.1% (inactive)	–
O=C1Nc2c(Br)cc(Br)cc2C1(O)N1CCOCC1 (stereo not given)	–	8.2 µM (active)
COc1ccc(C(CNC(=O)c2cc(S(=O)(=O)Nc3cccc(C)c3)ccc2C)N2CCCC2)cc1 (stereo not given)	14.7% (inactive)	–
CS(=O)(=O)c1ccc(Cl)c(NC(=O)Nc2ccccc2)c1	2.54% (inactive)	–
COCc1cc(C)nc2sc(C(=O)NC3CCCCC3)c(N)c12	27.3% (inactive)	–
CCc1ccccc1NC(=O)c1ccc2snnc2c1	6.7% (inactive)	–
FC(F)(F)c1nnc2c3ccccc3c(Cl)nn12	–	20.6 µM (active)
COc1ccc2sc(-c3ccc(N(C)C)cc3)c(-c3ccc4cc[nH]c4c3)c2c1	–	16.4 µM (active)
CC1CCCCC1NC(=O)NC(=O)COC(=O)C1=NN(c2ccccc2)C(=O)CC1 (stereo not given)	3.38% (inactive)	–
COc1ccc(-c2nnc(SC(C)C(=O)NC3CC3)o2)cc1 (stereo not given)	11.4% (inactive)	–
CC1C(=O)N(Cc2ccccc2)c2ccccc2N1C(=O)c1ccccc1 (stereo not given)	1.1% (inactive)	–

Compound	activity, positive = re-replication	Potency
O=C(CSc1nccn1-c1cccc(F)c1)NC1CCCC1	-2.43% (inactive)	–
CCc1noc(C)c1C(=O)Nc1nc2ccc(OC)cc2s1	-2.02% (inactive)	–
Cc1cc(C(=O)COc2ccccc2Cl)c(C)n1C1CC1	13.9% (inactive)	–
COc1ccc(Cc2nc3ccc(C(=O)NCC4CCOCC4)cc3o2)cc1OC	-2.78% (inactive)	–
COC(=O)COc1cccc2c(=O)n(CC(=O)NCCc3ccc(OC)c(OC)c3)ccc12	3.39% (inactive)	–
Cc1nc(N2CCOCC2)sc1C(=O)NN	-7.24% (inactive)	–
C#CCOCCOCCOCCNc1nc(N2CCN(C(=O)Cn3cc(CCO)nn3)CC2)nc(N2CCN(C(=O)Cn3cc(CCCN=C(N)N)nn3)CC2)n1	3.26% (inactive)	–
C/C=C/c1ccc(OCC(=O)NNC(=O)CN(C)S(=O)(=O)c2ccc(C)cc2)c(OC)c1	-3.34% (inactive)	–
CCOc1cccc2cc(C(=O)OCC(=O)Nc3c(C)cccc3CC)c(=O)oc12	-4.55% (inactive)	–
CCOCc1c(C(=O)N2CCN(Cc3ccc(Br)s3)CC2)oc2ccccc12	12.6% (inactive)	–
CCOC(=O)/C(C#N)=C/c1cn(CCC(=O)O)nc1-c1ccc(Br)cc1	18% (inactive)	–
O=C(c1ccc(Oc2ccc(Cl)cc2)c([N+](=O)[O-])c1)N1CCCC1	6.4% (inactive)	–
CC(C)Cn1cnc2c(SCc3ccc(Cl)cc3)nc(N)nc21	22.9% (inactive)	–
COC(=O)c1sc(NC(=O)COC(=O)C2CCC2)c(C(=O)OC)c1C	1.46% (inactive)	–
COc1cc(/C=N/O)ccc1OCc1ccc([N+](=O)[O-])cc1	10.9% (inactive)	–
O=[N+]([O-])c1ccc(O)c(/C=N/Nc2ccccc2[N+](=O)[O-])c1	11.1% (inactive)	–
CC1CCN(C(=O)c2cc3nc(C4CC4)cc(C(F)(F)F)n3n2)CC1	9.38% (inactive)	–
COc1ccc(S(=O)(=O)N(C)C[C@H]2Oc3ccc(NS(=O)(=O)c4cccs4)cc3CC(=O)N([C@H](C)CO)C[C@H]2C)cc1	6.63% (inactive)	–
CCOC(=O)N1CCN(C(=O)CSc2nc(C)nc3c2c(=O)n(C)c(=O)n3C)CC1	–	0.651 µM (active)
Cc1ccc(S(=O)(=O)c2c(COC(=O)c3cccc(Cl)c3)c(-c3ccccc3)nn2C)cc1	10.6% (inactive)	–
Cc1nc(-c2ccc(Cl)cc2)sc1C(=O)NN	–	16.4 µM (active)
COc1ccc(C2=NN(C(=O)CCC(=O)O)C(c3cccs3)C2)cc1OC (stereo not given)	-6.26% (inactive)	–
Cc1c(CCC(=O)O)c(=O)oc2cc3occ(-c4ccccc4)c3cc12	-9.98% (inactive)	–
